SMILES strings stand for the structures. Results filed as inconclusive are left out. Where a call stands in place of a potency, no number is given. Calls of active or inactive are those of the source. Calls follow the shape of the dose curve; as a rule, active = well fitted inhibition curve with a large enough effect; inconclusive = small, poorly fitted or top-dose-only effect; inactive = no such curve, though single readings can be large or run the other way.
Also: nearly all actives have a fitted effect of over 65% in size.

The target in one test is Retinal dehydrogenase 2 (Homo sapiens) (UniProt O94788). As to the kind of experiment: qHTS for Inhibitors of the Aldehyde Dehydrogenase Family (ALDH1A2) Confirmation screens (AID 2061314). As to conditions: ALDH1A2 enzyme inhibition qHTS confirmation; series mostly up to 45.9 µM. (Quantitative high-throughput screening tests each substance at several concentrations.)
For `CC(C)Cn1c(=O)c(C(=O)NCc2cccs2)nc2cccnc21`, the Potency entry was “inactive”.

With `COc1ccc(-c2cc(C(=O)NCCc3ccc(OC)c(OC)c3)c3ccccc3n2)cc1`, the Potency entry was “inactive”. As for `CN1C(=O)c2cccn2CC1CNC(=O)c1cccc2nccnc12` (stereo unspecified), the Potency result was “inactive”. For the compound `CC(C)OCCCNC(=O)CN1C(=O)COc2ccc(S(=O)(=O)N3CCOCC3)cc21`, the Potency result was “inactive”.

As to `Cn1nc(C(=O)N2CCOCCNC(=O)CC2)c2ccccc21`, the Potency result was “inactive”. Take `COc1ccc(NC(=O)c2cc(S(=O)(=O)N3CCOCC3)ccc2OC)cc1`: the Potency result is “inactive”. The same measure, in the same setting: the value for `COc1ccc(OC)c(S(=O)(=O)Nc2ccc3[nH]c(=O)[nH]c3c2)c1` was “inactive”; that for `COc1ccccc1Cc1nc2ccccc2nc1SCC(=O)Nc1c(C)cccc1C` was “inactive”; that for `CCC(=O)N(C1CCOCC1)C1CCN(S(=O)(=O)c2ccc(C(F)(F)F)cc2)CC1` was “inactive”. Still for that read-out and setting: the value for `Cc1cc(C)n2nc(CNS(=O)(=O)c3cccc(Cl)c3)nc2n1` was “inactive”; that for `COCCn1c(SCc2ccccc2F)nc2c([nH]c3ccccc32)c1=O` was “inactive”; that for `CCc1nn2c(=O)c(S(=O)(=O)Nc3ccc(C(C)C)cc3)c(C)nc2s1` was “inactive”. In the case of `COc1ccc(S(=O)(=O)NCc2nc3nc(C)cc(C)n3n2)cc1OC`, the Potency result is “inactive”. On the same count and under the same terms, with `CC(C)CN1C(=O)CO[C@H](c2ccc(NS(=O)(=O)c3cccc(F)c3)cc2)[C@H]1CO` the entry was “inactive”. In the case of `Cc1ccc(CCNC(=O)c2c(C)oc3nc(C)nc(N4CCOCC4)c23)cc1`, the Potency entry was “inactive”. As to `O=C(Nc1ccc(O)cc1)c1cccc(S(=O)(=O)N2CCOCC2)c1`, the Potency entry is “inactive”.

For `COc1ccc(CN(C)c2ccc(-c3nc(-c4ccccc4)no3)cc2[N+](=O)[O-])cc1`, the Potency entry was “inactive”. On to `CCN(C(=O)c1sc2nc3n(c(=O)c2c1C)CCCCC3)c1ccccc1F`, for which the Potency result was “inactive”. For `COCCn1cnnc1CN(C)C(=O)c1ccc2nc(C)cn2c1`, the Potency entry is “inactive”. The same measure, in the same setting: the value for `COc1ccc(CN2CC(O)CN([S+](=O)([O-])c3ccc(F)cc3)CC2=O)cc1` (stereo unspecified) was “inactive”; that for `Cc1ccc(CN(C(=O)COc2ccc([N+](=O)[O-])cc2)c2ccccn2)cc1` was “inactive”; that for `Cc1ccc(S(=O)(=O)NC[C@H]2O[C@@H](CC(=O)NCCN3CCOCC3)[C@H](O)[C@@H]2O)cc1` was “inactive”.

For the next test, the target named is Aldehyde dehydrogenase 1A1 (Homo sapiens) (UniProt P00352). The experiment in a line: qHTS for Inhibitors of the Aldehyde Dehydrogenase Family (ALDH1A1) Confirmatory screens (AID 2061316). Also: potency is read from the fitted curve at half-maximal effect. The following applies: ALDH inhibition qHTS; series mostly up to 47.3 µM.
On to `CCc1noc(-c2cccn3c(CNC(=O)COc4ccc(F)cc4)nnc23)n1`, for which the Potency entry is “inactive”. The same measure, in the same setting: the value for `CC(=O)Nc1sc2c(c1-c1cc3ccccc3o1)CCNC2` was 8.96 µM (active); that for `Cc1ccnc(NC(=S)N2CCN(c3ccc(O)cc3)CC2)c1` was 7.98 µM (active). Still for that read-out and setting: with `Cc1ccnc(NCc2ccc(O)c3ncccc23)c1` the figure was 8.96 µM (active).

Values taken from PubChem BioAssay (NCATS).
